# Test results published in PMC7862700, “An all-to-all approach to the identification of sequence-specific readers for epigenetic DNA modifications on cytosine”.
# Legend:
# Experiment in all cases: DAPPL (digital affinity profiling via proximity ligation, sequencing); 10 mM Tris-HCl pH 7.5, 50 mM NaCl, 1 mM DTT, 4% glycerol, room temperature, 30 min; GST-TFs on glutathione beads, 16-mer random dsDNA library, 0.1% formaldehyde crosslink after washing; high values mean tight binding
# FLI1 = target: T1, FLI1 (Homo sapiens, UniProt Q01543 1-452); details: protein: recombinant; tags: N-terminal GST; dsDNA, one strand shown
# T1 sequence: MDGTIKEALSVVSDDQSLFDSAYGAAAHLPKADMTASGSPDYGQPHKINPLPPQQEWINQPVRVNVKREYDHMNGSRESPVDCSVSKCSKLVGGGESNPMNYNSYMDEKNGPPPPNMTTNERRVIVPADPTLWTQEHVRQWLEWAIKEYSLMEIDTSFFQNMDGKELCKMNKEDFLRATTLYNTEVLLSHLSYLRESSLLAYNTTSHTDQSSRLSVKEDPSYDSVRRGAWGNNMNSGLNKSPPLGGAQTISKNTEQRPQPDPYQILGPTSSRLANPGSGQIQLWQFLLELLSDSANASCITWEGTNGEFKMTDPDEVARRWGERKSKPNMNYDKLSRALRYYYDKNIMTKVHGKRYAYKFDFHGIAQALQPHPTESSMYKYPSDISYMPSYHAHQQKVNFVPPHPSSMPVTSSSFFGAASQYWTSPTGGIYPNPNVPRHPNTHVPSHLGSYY
# Procedure, shortened: (§1)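 Human transcription factors were made in yeast as GST fusions, captured on glutathione beads and barcoded with DNA. With a tag-only sample included, the pool was incubated with 200 nmole of a random double-stranded 16-mer DNA library in Tris/NaCl/DTT/glycerol buffer at room temperature for 30 min, then crosslinked with 0.1% formaldehyde after washing, ligated by proximity, amplified and sequenced. For binding signal, each hexamer's read frequency for a factor is divided by its frequency for the tag-only sample.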
# GABPA = target: T2, GABPA (Homo sapiens, UniProt Q06546 1-454); details: protein: recombinant; tags: N-terminal GST; dsDNA, one strand shown
# T2 sequence: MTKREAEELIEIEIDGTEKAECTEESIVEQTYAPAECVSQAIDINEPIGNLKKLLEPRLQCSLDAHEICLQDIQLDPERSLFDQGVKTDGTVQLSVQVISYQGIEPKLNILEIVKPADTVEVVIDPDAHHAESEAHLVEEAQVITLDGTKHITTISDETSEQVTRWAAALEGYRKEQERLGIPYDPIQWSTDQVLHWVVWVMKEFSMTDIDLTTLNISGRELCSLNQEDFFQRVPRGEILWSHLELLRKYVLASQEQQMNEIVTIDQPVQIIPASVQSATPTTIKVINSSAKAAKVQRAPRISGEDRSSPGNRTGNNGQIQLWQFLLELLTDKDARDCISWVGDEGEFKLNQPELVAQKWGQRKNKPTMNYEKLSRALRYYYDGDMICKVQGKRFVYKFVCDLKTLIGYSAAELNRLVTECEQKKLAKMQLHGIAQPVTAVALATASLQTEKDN
# Procedure, shortened: as §1
# ERG = target: T3, ERG (Homo sapiens, UniProt P11308 1-479); details: protein: recombinant; tags: N-terminal GST; dsDNA, one strand shown
# T3 sequence: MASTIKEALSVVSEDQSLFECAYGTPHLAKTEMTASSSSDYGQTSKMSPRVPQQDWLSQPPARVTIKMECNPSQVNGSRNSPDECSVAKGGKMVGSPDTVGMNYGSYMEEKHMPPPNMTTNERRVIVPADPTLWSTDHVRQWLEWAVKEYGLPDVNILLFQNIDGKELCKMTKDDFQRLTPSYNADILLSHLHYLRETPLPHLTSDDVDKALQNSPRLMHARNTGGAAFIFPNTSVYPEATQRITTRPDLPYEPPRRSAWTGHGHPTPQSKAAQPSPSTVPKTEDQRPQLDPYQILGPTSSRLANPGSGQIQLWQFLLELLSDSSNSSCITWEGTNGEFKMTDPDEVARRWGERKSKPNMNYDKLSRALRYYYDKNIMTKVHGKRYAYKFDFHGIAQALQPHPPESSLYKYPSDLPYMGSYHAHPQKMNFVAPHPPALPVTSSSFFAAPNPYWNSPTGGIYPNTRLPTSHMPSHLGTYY
# Procedure, shortened: as §1
# ELF1 = ELF1 (Homo sapiens, UniProt P32519 1-619); details: protein: recombinant; tags: N-terminal GST; dsDNA, one strand shown
# Procedure, shortened: as §1
# EHF = target: T4, EHF (Homo sapiens, UniProt Q9NZC4 1-300); details: protein: recombinant; tags: N-terminal GST; dsDNA, one strand shown
# T4 sequence: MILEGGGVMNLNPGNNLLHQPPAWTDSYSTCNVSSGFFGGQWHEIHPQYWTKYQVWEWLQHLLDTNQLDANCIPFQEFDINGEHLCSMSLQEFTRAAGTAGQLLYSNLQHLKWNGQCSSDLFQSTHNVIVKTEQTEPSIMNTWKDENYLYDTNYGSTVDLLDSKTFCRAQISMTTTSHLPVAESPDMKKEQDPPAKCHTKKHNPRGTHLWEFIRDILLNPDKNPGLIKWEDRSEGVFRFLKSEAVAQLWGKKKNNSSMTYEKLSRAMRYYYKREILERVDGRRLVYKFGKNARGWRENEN
# Procedure, shortened: as §1
# SPI1 = SPI1 (Homo sapiens, UniProt P17947 1-270); details: protein: recombinant; tags: N-terminal GST; dsDNA, one strand shown
# Procedure, shortened: as §1
# SPIB = SPIB (Homo sapiens, UniProt Q01892 1-262); details: protein: recombinant; tags: N-terminal GST; dsDNA, one strand shown
# Procedure, shortened: as §1
# ELK3 = target: T5, ELK3 (Homo sapiens, UniProt P41970 1-407); details: protein: recombinant; tags: N-terminal GST; dsDNA, one strand shown
# T5 sequence: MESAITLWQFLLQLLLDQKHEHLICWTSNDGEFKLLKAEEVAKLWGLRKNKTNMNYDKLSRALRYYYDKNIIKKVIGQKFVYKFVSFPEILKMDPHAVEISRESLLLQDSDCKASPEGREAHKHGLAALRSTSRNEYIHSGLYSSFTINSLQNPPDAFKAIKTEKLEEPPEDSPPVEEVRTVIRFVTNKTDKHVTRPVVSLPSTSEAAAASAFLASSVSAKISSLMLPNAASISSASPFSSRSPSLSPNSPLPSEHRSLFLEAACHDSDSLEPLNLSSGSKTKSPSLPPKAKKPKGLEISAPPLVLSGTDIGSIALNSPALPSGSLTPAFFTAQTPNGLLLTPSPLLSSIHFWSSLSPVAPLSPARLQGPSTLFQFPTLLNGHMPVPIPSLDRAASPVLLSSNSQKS
# Procedure, shortened: as §1
# FEV = target: T6, FEV (Homo sapiens, UniProt Q99581 1-238); details: protein: recombinant; tags: N-terminal GST; dsDNA, one strand shown
# T6 sequence: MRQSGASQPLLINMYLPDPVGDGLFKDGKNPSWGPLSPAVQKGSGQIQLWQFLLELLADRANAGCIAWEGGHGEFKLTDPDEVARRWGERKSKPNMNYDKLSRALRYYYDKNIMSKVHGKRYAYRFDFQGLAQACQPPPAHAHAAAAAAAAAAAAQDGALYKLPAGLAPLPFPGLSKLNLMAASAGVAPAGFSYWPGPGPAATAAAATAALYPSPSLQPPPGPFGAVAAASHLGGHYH
# Procedure, shortened: as §1
# ETV5 = ETV5 (Homo sapiens, UniProt P41161 1-510); details: protein: recombinant; tags: N-terminal GST; dsDNA, one strand shown
# Procedure, shortened: as §1
# HSF1 = HSF1 (Homo sapiens, UniProt Q00613 1-529); details: protein: recombinant; tags: N-terminal GST; chain copies: 3; dsDNA, one strand shown
# Procedure, shortened: as §1
# SPIC = target: T7, SPIC (Homo sapiens, UniProt Q8N5J4 1-248); details: protein: recombinant; tags: N-terminal GST; dsDNA, one strand shown
# T7 sequence: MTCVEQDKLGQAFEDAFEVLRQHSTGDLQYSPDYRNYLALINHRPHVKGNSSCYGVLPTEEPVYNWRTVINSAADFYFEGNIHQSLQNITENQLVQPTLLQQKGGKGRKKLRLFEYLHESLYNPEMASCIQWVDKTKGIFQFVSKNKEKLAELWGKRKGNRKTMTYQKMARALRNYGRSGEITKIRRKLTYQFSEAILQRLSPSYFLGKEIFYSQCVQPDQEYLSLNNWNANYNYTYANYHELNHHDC
# Procedure, shortened: as §1
# ELF4 = ELF4 (Homo sapiens, UniProt Q99607 1-663); details: protein: recombinant; tags: N-terminal GST; dsDNA, one strand shown
# Procedure, shortened: as §1
# ELK4 = target: T8, ELK4 (Homo sapiens, UniProt P28324-2 1-405); details: protein: recombinant; tags: N-terminal GST; dsDNA, one strand shown
# T8 sequence: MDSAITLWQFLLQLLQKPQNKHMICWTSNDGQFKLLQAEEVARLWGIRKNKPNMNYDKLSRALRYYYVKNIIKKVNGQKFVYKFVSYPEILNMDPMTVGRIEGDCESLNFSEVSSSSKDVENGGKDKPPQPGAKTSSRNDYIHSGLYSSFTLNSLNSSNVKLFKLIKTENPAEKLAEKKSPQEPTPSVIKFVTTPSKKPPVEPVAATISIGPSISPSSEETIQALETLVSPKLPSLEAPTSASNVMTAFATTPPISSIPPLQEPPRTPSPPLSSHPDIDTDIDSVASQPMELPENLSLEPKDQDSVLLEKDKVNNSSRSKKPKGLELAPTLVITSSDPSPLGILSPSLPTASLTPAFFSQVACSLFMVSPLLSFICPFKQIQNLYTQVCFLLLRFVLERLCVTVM
# Procedure, shortened: as §1
# ETV2 = target: T9, ETV2 (Homo sapiens, UniProt O00321 1-342); details: protein: recombinant; tags: N-terminal GST; dsDNA, one strand shown
# T9 sequence: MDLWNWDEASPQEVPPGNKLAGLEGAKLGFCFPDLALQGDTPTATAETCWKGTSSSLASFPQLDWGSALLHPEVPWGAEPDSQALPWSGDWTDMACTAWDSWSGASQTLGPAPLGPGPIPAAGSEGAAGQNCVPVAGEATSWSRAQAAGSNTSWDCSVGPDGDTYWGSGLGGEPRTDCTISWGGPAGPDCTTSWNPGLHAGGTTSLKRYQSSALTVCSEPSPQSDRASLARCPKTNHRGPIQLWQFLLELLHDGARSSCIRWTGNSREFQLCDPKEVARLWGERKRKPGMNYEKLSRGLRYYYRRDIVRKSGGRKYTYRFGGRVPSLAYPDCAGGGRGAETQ
# Procedure, shortened: as §1
# ELF3 = target: T10, ELF3 (Homo sapiens, UniProt P78545 1-371); details: protein: recombinant; tags: N-terminal GST; dsDNA, one strand shown
# T10 sequence: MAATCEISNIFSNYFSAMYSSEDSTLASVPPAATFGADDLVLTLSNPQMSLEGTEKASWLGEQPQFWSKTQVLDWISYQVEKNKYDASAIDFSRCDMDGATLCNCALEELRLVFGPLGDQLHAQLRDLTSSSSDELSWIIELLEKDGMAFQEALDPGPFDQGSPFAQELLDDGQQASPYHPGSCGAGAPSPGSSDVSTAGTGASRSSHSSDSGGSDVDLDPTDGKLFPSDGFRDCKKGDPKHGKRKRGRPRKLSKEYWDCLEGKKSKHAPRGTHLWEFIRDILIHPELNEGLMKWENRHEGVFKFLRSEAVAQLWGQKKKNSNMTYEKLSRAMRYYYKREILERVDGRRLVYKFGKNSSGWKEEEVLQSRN
# Procedure, shortened: as §1
# CRX = CRX (Homo sapiens, UniProt O43186 1-299); details: protein: recombinant; tags: N-terminal GST; dsDNA, one strand shown
# Procedure, shortened: as §1
# ETV1 = ETV1 (Homo sapiens, UniProt P50549 1-477); details: protein: recombinant; tags: N-terminal GST; dsDNA, one strand shown
# Procedure, shortened: as §1
# Chain of ETV1 (P50549 whole entry): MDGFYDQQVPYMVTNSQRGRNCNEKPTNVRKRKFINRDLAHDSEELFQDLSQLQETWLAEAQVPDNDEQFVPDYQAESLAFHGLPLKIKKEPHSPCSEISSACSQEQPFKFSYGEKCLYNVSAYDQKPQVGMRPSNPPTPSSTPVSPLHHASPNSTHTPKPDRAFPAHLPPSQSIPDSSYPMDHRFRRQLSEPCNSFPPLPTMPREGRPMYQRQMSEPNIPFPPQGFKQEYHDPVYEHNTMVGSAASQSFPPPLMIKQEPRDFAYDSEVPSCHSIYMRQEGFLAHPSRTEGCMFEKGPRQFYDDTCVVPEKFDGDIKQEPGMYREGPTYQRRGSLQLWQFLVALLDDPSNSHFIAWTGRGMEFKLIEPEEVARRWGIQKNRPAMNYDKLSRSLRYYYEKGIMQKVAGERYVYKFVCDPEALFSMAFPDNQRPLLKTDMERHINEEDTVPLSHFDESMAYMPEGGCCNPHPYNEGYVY
# Chain of ELF4 (Q99607 whole entry): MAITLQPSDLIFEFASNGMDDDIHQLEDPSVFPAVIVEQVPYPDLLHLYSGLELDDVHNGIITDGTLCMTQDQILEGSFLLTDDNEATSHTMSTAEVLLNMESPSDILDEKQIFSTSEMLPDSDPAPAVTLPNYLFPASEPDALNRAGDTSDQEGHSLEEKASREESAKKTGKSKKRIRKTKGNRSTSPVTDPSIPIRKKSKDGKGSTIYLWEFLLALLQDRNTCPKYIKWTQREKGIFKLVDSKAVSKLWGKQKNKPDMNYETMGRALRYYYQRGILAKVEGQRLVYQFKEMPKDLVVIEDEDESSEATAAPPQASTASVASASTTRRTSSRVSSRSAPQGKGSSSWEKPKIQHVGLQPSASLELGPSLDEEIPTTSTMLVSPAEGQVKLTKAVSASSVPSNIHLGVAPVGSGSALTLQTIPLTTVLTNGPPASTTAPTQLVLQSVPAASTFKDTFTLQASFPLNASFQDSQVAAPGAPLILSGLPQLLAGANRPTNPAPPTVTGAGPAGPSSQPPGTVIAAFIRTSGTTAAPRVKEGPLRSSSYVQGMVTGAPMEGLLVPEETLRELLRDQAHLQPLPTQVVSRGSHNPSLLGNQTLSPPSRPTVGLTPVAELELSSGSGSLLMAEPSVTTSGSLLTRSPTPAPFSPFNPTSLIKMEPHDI
# Chain of CRX (O43186 whole entry): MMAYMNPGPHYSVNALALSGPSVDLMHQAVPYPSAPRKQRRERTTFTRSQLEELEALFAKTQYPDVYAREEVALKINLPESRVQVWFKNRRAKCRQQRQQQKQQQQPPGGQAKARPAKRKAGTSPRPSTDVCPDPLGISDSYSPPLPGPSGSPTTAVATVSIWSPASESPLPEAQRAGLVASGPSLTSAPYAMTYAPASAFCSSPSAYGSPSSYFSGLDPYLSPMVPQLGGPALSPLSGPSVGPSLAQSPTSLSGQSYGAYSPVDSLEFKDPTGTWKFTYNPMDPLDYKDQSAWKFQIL
# Chain of ELF1 (P32519 whole entry): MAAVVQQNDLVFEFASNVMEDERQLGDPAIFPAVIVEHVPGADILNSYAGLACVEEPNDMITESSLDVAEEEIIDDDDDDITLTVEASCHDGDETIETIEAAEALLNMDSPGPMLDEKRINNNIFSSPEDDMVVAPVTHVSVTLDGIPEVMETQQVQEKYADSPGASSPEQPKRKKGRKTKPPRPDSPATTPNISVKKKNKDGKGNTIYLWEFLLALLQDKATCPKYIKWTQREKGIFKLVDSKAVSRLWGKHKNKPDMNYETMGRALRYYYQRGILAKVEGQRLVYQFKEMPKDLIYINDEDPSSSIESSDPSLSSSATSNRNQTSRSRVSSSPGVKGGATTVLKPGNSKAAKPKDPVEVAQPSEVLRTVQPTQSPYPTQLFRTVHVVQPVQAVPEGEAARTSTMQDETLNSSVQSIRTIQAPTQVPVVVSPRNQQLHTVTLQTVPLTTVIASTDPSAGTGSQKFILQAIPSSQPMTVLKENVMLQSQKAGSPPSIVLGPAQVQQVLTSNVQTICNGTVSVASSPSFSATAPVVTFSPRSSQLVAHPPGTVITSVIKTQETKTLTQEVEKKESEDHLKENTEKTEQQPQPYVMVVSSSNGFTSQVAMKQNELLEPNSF
# Chain of ETV5 (P41161 whole entry): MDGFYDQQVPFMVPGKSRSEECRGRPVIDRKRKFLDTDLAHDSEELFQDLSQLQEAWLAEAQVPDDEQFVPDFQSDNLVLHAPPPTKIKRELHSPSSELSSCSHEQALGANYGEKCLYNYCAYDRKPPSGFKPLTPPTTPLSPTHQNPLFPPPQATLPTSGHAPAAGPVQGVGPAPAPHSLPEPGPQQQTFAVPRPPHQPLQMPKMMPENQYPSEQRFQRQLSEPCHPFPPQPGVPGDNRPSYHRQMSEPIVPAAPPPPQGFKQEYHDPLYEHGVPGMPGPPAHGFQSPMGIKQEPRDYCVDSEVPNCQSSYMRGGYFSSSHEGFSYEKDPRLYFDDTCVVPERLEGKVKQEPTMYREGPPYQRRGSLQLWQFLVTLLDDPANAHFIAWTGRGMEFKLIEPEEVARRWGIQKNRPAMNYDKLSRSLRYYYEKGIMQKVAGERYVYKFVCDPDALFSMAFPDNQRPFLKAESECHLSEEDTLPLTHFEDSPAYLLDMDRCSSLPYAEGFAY
# Chain of SPIB (Q01892 whole entry): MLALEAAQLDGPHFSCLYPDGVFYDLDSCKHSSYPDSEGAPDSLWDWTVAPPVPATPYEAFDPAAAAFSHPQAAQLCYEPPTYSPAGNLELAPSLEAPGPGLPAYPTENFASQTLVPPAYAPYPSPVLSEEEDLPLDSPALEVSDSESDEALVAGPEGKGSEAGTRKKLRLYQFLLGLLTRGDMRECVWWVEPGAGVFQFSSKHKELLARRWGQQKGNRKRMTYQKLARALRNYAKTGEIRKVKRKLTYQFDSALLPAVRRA
# Chain of HSF1 (Q00613 whole entry): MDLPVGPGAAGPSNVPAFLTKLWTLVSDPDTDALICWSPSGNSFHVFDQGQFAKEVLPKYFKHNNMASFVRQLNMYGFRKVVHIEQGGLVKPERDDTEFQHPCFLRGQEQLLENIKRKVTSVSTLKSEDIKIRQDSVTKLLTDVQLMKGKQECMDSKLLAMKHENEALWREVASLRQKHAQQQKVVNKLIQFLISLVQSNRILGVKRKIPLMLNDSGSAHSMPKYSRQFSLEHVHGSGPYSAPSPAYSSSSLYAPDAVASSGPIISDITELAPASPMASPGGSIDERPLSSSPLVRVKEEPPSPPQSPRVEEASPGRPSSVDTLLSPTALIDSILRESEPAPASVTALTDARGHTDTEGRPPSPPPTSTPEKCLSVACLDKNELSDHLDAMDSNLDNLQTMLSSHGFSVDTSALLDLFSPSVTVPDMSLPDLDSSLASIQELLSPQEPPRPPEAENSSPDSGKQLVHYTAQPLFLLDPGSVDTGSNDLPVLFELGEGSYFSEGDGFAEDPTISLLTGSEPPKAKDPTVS
sequence,measurement,setting,value
GAATCT,binding signal,FLI1,"1.03 fold enrichment (6-mer frequency, TF over GST control)"
same,binding signal,GABPA,"1.15 fold enrichment (6-mer frequency, TF over GST control)"
same,binding signal,ERG,"1.04 fold enrichment (6-mer frequency, TF over GST control)"
same,binding signal,ELF1,"1.04 fold enrichment (6-mer frequency, TF over GST control)"
same,binding signal,EHF,"1.06 fold enrichment (6-mer frequency, TF over GST control)"
same,binding signal,SPI1,"1.07 fold enrichment (6-mer frequency, TF over GST control)"
same,binding signal,SPIB,"1.1 fold enrichment (6-mer frequency, TF over GST control)"
same,binding signal,ELK3,"1.08 fold enrichment (6-mer frequency, TF over GST control)"
same,binding signal,FEV,"1.03 fold enrichment (6-mer frequency, TF over GST control)"
same,binding signal,ETV5,"1.13 fold enrichment (6-mer frequency, TF over GST control)"
same,binding signal,HSF1,"1.76 fold enrichment (6-mer frequency, TF over GST control)"
same,binding signal,SPIC,"1.05 fold enrichment (6-mer frequency, TF over GST control)"
same,binding signal,ELF4,"1.07 fold enrichment (6-mer frequency, TF over GST control)"
same,binding signal,ELK4,"1.08 fold enrichment (6-mer frequency, TF over GST control)"
same,binding signal,ETV2,"1.2 fold enrichment (6-mer frequency, TF over GST control)"
same,binding signal,ELF3,"1.03 fold enrichment (6-mer frequency, TF over GST control)"
same,binding signal,CRX,"1.21 fold enrichment (6-mer frequency, TF over GST control)"
same,binding signal,ETV1,"1.08 fold enrichment (6-mer frequency, TF over GST control)"
